# Assay results from PubChem BioAssay (NCATS).
# Inconclusive results are not listed. Where a call stands in place of a potency, no number is given. The source made the active and inactive calls. Calls follow the shape of the dose curve; as a rule, active = well fitted inhibition curve with a large enough effect; inconclusive = small, poorly fitted or top-dose-only effect; inactive = flat fitted curve, though single readings scatter.
# Test system: Zika virus NS2B-NS3 protease
# Experiment: Primary screen GU AMC qHTS for Zika virus inhibitors (AID 1347154); also: nearly all actives have a fitted effect of over 70% in size
# Details: Zika NS2B-NS3 unlinked protease, AMC fluorogenic substrate; series mostly up to 54.1 µM
# How it was run: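 Unlinked Zika NS2B hydrophilic domain–NS3 protease complex at 25 nM in 10 mM Tris-HCl pH 8.0, 0.01% Tween 20, with an AMC peptide substrate. Fluorescence change (340/450 nm) over 15 min at room temperature, normalized to controls, fitted to 4-parameter Hill.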
# Potency is read from the fitted curve at half-maximal effect.
row,Compound,Potency
1,Clc1ccccc1-c1nc(-c2ccncc2)no1,inactive
2,Cc1cc(O)c2ccccc2c1O,inactive
3,NCCO,inactive
4,COc1ccnc2c1CCCCC2S(=O)c1nc2ccccc2[nH]1 (configuration not stated),35.5 µM (active)
5,COc1cc(NC(C)CCCN)c2ncccc2c1 (configuration not stated),inactive
6,Nc1nc2ccc([N+](=O)[O-])cc2s1,inactive
7,COC(=O)C1=C(C)NC(C)=C(C(=O)OCC(C)C)C1c1ccccc1[N+](=O)[O-] (configuration not stated),inactive
8,C[N+]1(C)[C@@H]2CC(OC(=O)[C@H](CO)c3ccccc3)C[C@H]1[C@@H]1O[C@@H]12 (some centres not stated),inactive
9,CCOc1ccc2nc(S(N)(=O)=O)sc2c1,inactive
10,Nc1c(CC(=O)O)cccc1C(=O)c1ccc(Br)cc1,inactive
11,CC(C(=O)O)c1ccc(C(=O)c2cccs2)cc1 (configuration not stated),inactive
12,O=C(O)Cc1ccc(-c2ccccc2)cc1,inactive
13,O=C(O)/C=C\C(=O)O,inactive
14,CN1CCc2ccccc2Cc2[nH]c3ccccc3c2CC1,inactive
15,O=C(OCc1ccccc1)c1ccccc1,inactive
16,O=C(O)c1cc(=O)c2ccccc2[nH]1,inactive
17,CC(=O)c1ccc(OCC(=O)N2CCCCC2)cc1,inactive
18,c1ccc(CCNc2nc(-c3ccccc3)cs2)cc1,inactive
19,O=C(CS)Nc1ccccc1,inactive
20,CC1(C)S[C@@H]2[C@H](NC(=O)[C@H](N)c3ccccc3)C(=O)N2[C@H]1C(=O)O,inactive
21,Cc1c(C(=O)O)c(O)cc2c1C(=O)c1c(O)c([C@@H]3O[C@H](CO)[C@@H](O)[C@H](O)[C@H]3O)c(O)c(O)c1C2=O,inactive
22,CO[C@@]1(NC(=O)Cc2cccs2)C(=O)N2C(C(=O)O)=C(COC(N)=O)CS[C@@H]21,inactive
